Measured values published in PubChem BioAssay (NCI).
About 83,000 compounds went through this panel and 20% of them were active in at least one assay; those are over-represented in the sample as a whole.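 Testing used 96-well plates and a 48-hour single-concentration exposure. Example: -40 means 40% of the starting cells died.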 Unmarked numbers belong to inactive results. The source made the active and inactive calls. The calls were made as follows: active = growth percent below 10; inactive = the rest.

Experiments:
Assay in all cases: NCI-60 one-dose screen, 48 h (100 = growth as untreated, 0 = no growth, -100 = all killed)
Conditions in all cases: 10 µM unless noted
NCI-H226 lung = test system: NCI-H226 lung
NCI-H322M lung = test system: NCI-H322M lung
HOP-62 NSCLC = test system: HOP-62 NSCLC
NCI-H460 lung = test system: NCI-H460 lung
HOP-92 NSCLC = test system: HOP-92 NSCLC
NCI-H522 lung = test system: NCI-H522 lung
A549/ATCC NSCLC = test system: A549/ATCC NSCLC
786-0 renal = test system: 786-0 renal
COLO 205 colon = test system: COLO 205 colon
DU-145 prostate = test system: DU-145 prostate
K-562 leukemia = test system: K-562 leukemia
MALME-3M melanoma = test system: MALME-3M melanoma
MDA-MB-231 breast = test system: MDA-MB-231 breast
RXF 393 renal = test system: RXF 393 renal
SF-268 CNS = test system: SF-268 CNS
SF-295 CNS = test system: SF-295 CNS
SF-539 CNS = test system: SF-539 CNS
UACC-257 melanoma = test system: UACC-257 melanoma
M14 melanoma = test system: M14 melanoma
HCT-15 colon = test system: HCT-15 colon

SMILES	growth (NCI-H226 lung)	growth (NCI-H322M lung)	growth (HOP-62 NSCLC)	growth (NCI-H460 lung)	growth (HOP-92 NSCLC)	growth (NCI-H522 lung)	growth (A549/ATCC NSCLC)	growth (786-0 renal)	growth (COLO 205 colon)	growth (DU-145 prostate)	growth (K-562 leukemia)	growth (MALME-3M melanoma)	growth (MDA-MB-231 breast)	growth (RXF 393 renal)	growth (SF-268 CNS) [%]	growth (SF-295 CNS)	growth (SF-539 CNS)	growth (UACC-257 melanoma)	growth (M14 melanoma)	growth (HCT-15 colon)
CS(=O)(=O)c1ccc(-n2cc(/C=C/C(=O)c3ccc(NC(=O)CO[N+](=O)[O-])cc3)c(-c3ccc(Cl)cc3)n2)cc1	72.2%	97.1%	103%	106%	90.2%	103%	91.8%	67.6%	111%	101%	119%	100%	79.5%	86.8%	111	91.2%	92.7%	97.1%	91.6%	96.2%
CCCC(=O)NC(c1ccc(N(CC)CC)cc1)c1cc(C)c2cccnc2c1O (stereo not given)	1.21% (active)	27.8%	17.4%	1.53% (active)	46.4%	15.9%	28.7%	0.0799% (active)	23.1%	25.6%	14.6%	16%	43.9%	43.1%	27.6	17.6%	11.3%	24.9%	-33% (active)	29.5%
COc1cc(/C=C/C(=O)c2ccc(C)cc2)ccc1Oc1nc(NCCO)nc(N2CCOCC2)n1	52%	102%	104%	69.2%	63.6%	76.9%	97%	-50.7% (active)	107%	87%	6.48% (active)	71.6%	67.7%	82.1%	66.1	79.8%	39.5%	101%	-64.4% (active)	14.5%
Cn1ccnc1C(=O)/C=C/c1ccc(NC(=O)Nc2ccc(Cl)cc2)cc1	81.9%	95.1%	94.8%	59.6%	104%	78.2%	86.8%	56.8%	95.9%	75.7%	47.6%	84.2%	73.4%	70.1%	81.8	85.9%	83.1%	100%	84.4%	47.1%
COc1cc(-c2nc3ccc(-c4nnc(SCC(=O)Nc5ccc(C(C)=O)cc5)o4)cc3[nH]2)cc(OC)c1OC	105%	99.5%	98.7%	103%	92.5%	99.5%	99.9%	106%	110%	115%	108%	97.7%	96%	116%	111	101%	97.6%	105%	105%	103%
COc1ccccc1/C=C/C=N/NC1=NC2C(S1)N(C)C(=O)N2C (stereo not given)	55.7%	51.7%	35.6%	11.1%	9.2% (active)	-24% (active)	48.3%	44.2%	5.69% (active)	24.5%	9.44% (active)	43.8%	40%	-20.8% (active)	52	16.2%	5.56% (active)	78.8%	19%	30.4%
Cc1ccccc1NC(=O)/C=C/c1ccc(OCCOc2ccc3c(C)cc(=O)oc3c2)cc1	92.9%	92.2%	110%	91.8%	93.1%	85.1%	95.7%	110%	103%	100%	88.8%	89.7%	91.8%	95.3%	89.2	104%	50.8%	101%	98.2%	74.7%
Fc1ccc(-c2cc3nc(C(Cl)Cl)nc(-c4ccccc4)n3n2)cc1	85.7%	-33.9% (active)	-36.9% (active)	-69.1% (active)	-27.7% (active)	42.4%	-45.6% (active)	5.34% (active)	-72.5% (active)	-33.8% (active)	19.2%	47.2%	-10.2% (active)	-62.9% (active)	10.2	2.73% (active)	-10.6% (active)	-2.11% (active)	26.9%	7.35% (active)
COc1ccc(-c2csc(N/N=C/c3c(-c4ccc(S(C)(=O)=O)cc4)nc4ccccn34)n2)cc1	115%	106%	121%	109%	99.9%	104%	105%	82.7%	120%	113%	98.5%	118%	107%	114%	110	106%	107%	112%	106%	101%
O=C1c2c(c3c4cccnc4[nH]c3c3ccc4ccccc4c23)C(=O)N1CCO	80.7%	95%	64.5%	17.6%	129%	52.8%	78.3%	84%	78.4%	87.2%	51.4%	114%	78.8%	101%	78.4	50.9%	78.7%	92.7%	86.1%	72.1%
Cc1[nH]nc2ncc(C#Cc3cncc(C(=O)Nc4ccc(CN5CCN(C)CC5)c(C(F)(F)F)c4)c3)cc12	3.71% (active)	44.3%	28.9%	10.7%	-23% (active)	47.8%	23.9%	43.1%	-25.6% (active)	36.4%	7.53% (active)	-28.5% (active)	-39.2% (active)	-12.8% (active)	21.2	34.2%	-3.8% (active)	14.7%	-17.1% (active)	12.5%
N[C@@H](Cc1cn(-c2c3ccccc3nc3ccccc23)nn1)C(=O)O	103%	98.3%	96.6%	111%	108%	105%	102%	105%	109%	105%	88%	103%	97.4%	114%	101	105%	90.8%	106%	107%	85.4%
O=C(N/N=C/c1ccc([N+](=O)[O-])s1)c1[nH]c2ccc(Br)cc2c1-c1ccccc1	23.7%	54.9%	27.2%	-26.1% (active)	-7.35% (active)	-44.5% (active)	14.5%	9.9% (active)	-55.5% (active)	20.4%	5.34% (active)	14.8%	-24.1% (active)	39.3%	36.4	23.8%	-21.2% (active)	58%	-34.5% (active)	4.77% (active)
CN(C)CCCNc1c2ccc(Cl)cc2nc2c1oc1ccc(Cl)cc12	25.7%	2.57% (active)	47.7%	-31.2% (active)	21.8%	16.7%	-38.4% (active)	-85.3% (active)	34.2%	-48.8% (active)	-6.56% (active)	49.4%	-60.9% (active)	-80.8% (active)	43.8	-66.9% (active)	-85.8% (active)	94.5%	-75.6% (active)	-42.4% (active)
COc1ccc(-n2c(SCC(=O)Nc3ccc(-c4nc5ccccc5[nH]4)cc3)nc3ccccc3c2=O)cc1	48.5%	51.9%	89.4%	-55.9% (active)	-33.3% (active)	-32.9% (active)	-24.4% (active)	-95.4% (active)	77.5%	6.71% (active)	5.98% (active)	-57.3% (active)	29%	-39.1% (active)	42.6	16.2%	-77.3% (active)	45.3%	-26.7% (active)	-11% (active)
O=C1Nc2ccc(Cl)cc2/C1=C/c1ccc(OCC(=O)c2ccc(Br)cc2)cc1	78.7%	84.7%	68.4%	94.7%	72%	95.9%	102%	103%	98.5%	103%	102%	84.5%	76.2%	114%	94	99.9%	102%	100%	95.6%	99.2%
